# Bioassay records (PubChem)
# Compounds with a hit are over-represented: about 12% of the library has one in this group of screens.
# AmpC inh no detg: inhibitors of E. coli AmpC beta-lactamase without detergent | 330,000 tested, 0.52% active | P00811 | AmpC nitrocefin hydrolysis, absorbance 480 nm, 0.0001% Triton | Potency, µM (highest dose often 57.1 µM), inactives show at the top dose activity change, negative = inhibition, usual class: inhibitors;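 note: plate controls were no compound for no effect and no enzyme for full effect; nearly all actives have a fitted effect of over 20% in size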
# Target sequence (P00811 whole entry, looked up): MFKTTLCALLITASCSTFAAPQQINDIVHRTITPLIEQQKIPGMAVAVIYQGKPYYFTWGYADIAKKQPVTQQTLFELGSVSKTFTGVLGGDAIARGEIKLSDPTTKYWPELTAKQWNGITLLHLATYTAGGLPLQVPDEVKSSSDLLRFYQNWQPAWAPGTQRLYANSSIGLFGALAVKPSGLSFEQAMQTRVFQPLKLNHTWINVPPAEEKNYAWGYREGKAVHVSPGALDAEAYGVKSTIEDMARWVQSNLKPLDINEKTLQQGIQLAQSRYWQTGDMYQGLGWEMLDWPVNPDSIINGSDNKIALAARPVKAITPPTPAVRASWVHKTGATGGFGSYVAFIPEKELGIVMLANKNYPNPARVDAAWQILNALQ
#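 20 mM phosphate pH 7.0 + 0.01% (detergent screen) or 0.0001% Triton X-100; 5.3 nM AmpC reagent; cpd preinc 15 min RT; nitrocefin (800 uM stock) to start; A480 q20 s × 4 min; Activity was normalised to no-enzyme and no-compound control wells.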
# Pf growth 96h: P. falciparum growth inhibition at 96 hour, primary screen for plastid delayed-death inhibitors. P. falciparum luciferase reporter growth, 96 h. Potency, µM (top dose mostly 28.7 µM), for inactives: at the top dose activity change, negative = inhibition, usual class: inhibitors. 320,000 tested, 6.9% active; note: % is set by controls: 0 for no effect and ±100 for the full control effect
#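 Two-generation exposure (96 h) targets delayed-death phenotype. Reporter parasites carrying integrated firefly luciferase, in red cells at 2% hematocrit and 0.05% parasitemia final, kept at 37 C, 5% CO2; luminescence loss indicates inhibition.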
# Sm TGR block: blocks Schistosoma mansoni thioredoxin glutathione reductase | Q962Y6 | purified TGR, DTNB reduction, TNB absorbance 405 nm | Potency, µM (series often up to 114 µM), for inactives: at the top dose activity change, negative = inhibition, usual class: inhibitors | 360,000 tested, 3% active | AID 485364; note: % is set by controls: 0 for no effect and ±100 for the full control effect; nearly all actives have a fitted effect of over 60% in size
#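 Kinetic colorimetric format: TGR-catalysed, NADPH-driven DTNB reduction monitored via TNB absorbance. Enzyme dispensed at 20 nM; compound exposure 15 min at room temperature before reaction start.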
# AmpC detergent: blocks E. coli AmpC beta-lactamase in detergent assay | P00811 | AmpC hydrolysis of nitrocefin, absorbance 480 nm, 0.01% Triton | Potency, µM (titrated, usually from 114 µM), without a hit: at the highest dose activity change, negative = inhibition, most hits filed as inhibitors | 370,000 tested, 0.041% active;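 note: 0% = no-compound wells and -100% = no-enzyme wells; nearly all actives have a fitted effect of over 25% in size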
#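 AmpC (5.3 nM in the dispensed reagent) in 20 mM phosphate pH 7.0 with 0.01% (detergent screen) or 0.0001% Triton X-100 was preincubated with compounds for 15 min at room temperature. Nitrocefin was then added from an 800 uM solution, and hydrolysis was followed at 480 nm.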
# SARS PLpro yeast: blocks SARS-CoV papain-like protease in a yeast assay | 330,000 tested, 0.19% active | AID 485353 | Potency, µM (top dose mostly 32.9 µM), without a hit: top-dose activity, positive = growth rescue, actives largely listed as activators | S. cerevisiae expressing SARS-CoV PLpro, growth rescue; calls by dose curve; note: 0% is about no effect; nearly all actives have a fitted effect of over 55% in size
# Pf growth 48h: inhibits P. falciparum growth in the first generation, 48 h; P. falciparum luciferase growth in erythrocytes, 48 h; Potency, µM (highest dose often 28.7 µM), without a hit: at the top dose activity change, negative = inhibition, usual class: inhibitors; 310,000 tested, 5.9% active; AID 504832; note: % is set by controls: 0 for no effect and ±100 for the full control effect
#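 Luciferase-expressing P. falciparum in infected erythrocytes (2% hematocrit, 0.1% parasitemia final) in RPMI 1640/0.5% Albumax were exposed to compound for 48 hours at 37 C, 5% CO2; growth read as luminescence.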
# Starred values were filed as active, the others as inactive; ? = inconclusive; . = no result given; [ ] = another dose, or the depositor's remark. Unless noted, calls come from the whole dose curve; as a rule, active = well fitted curve in the direction sought with a large enough effect; inconclusive = small, poorly fitted or top-dose-only effect, or another doubt; inactive = no such curve, though single readings can be large; an effect the other way counts as inactive or inconclusive. Potency is the fitted concentration of half-maximal effect.
SMILES,AmpC inh no detg,Pf growth 96h,Sm TGR block,AmpC detergent,SARS PLpro yeast,Pf growth 48h
O=S(=O)(c1cccc(S(=O)(=O)N2CCN(c3ncccn3)CC2)c1)N1CCOCC1,-2.5%,11.7µM*,-20.6%,-10.6%,0.3%,-23.7%
CCC1CCCCN1C(=O)Cn1c(=O)cc(C(F)(F)F)c2c(C)nn(C)c21 (configuration not stated),.,.,-7.0%,0.9%,.,.
Cc1c(OC(C)C(=O)O)ccc2c3c(c(=O)oc12)CCCC3 (configuration not stated),-20.2%,10.4µM*,-12.2%,1.4%,1.1%,-1.5%
CCn1cc(/C=C/C(=O)Nc2ccc(C)cc2Br)cn1,-11.4%,127.2%,5.5%,1.4%,-3.2%,150.2%
COc1ccc(OC)c(CNS(=O)(=O)c2cc(-c3onc(C)c3C)ccc2C)c1,.,.,1.0%,1.2%,.,.
COc1cc2c(cc1NC(=O)COc1cc(C)ccc1C)oc1ccccc12,.,.,2.8%,-3.5%,.,.
COc1ccc(C2=NO[C@@H]3C(=O)N(c4ccc5c(c4)OCCO5)C(=O)[C@H]23)cc1OC,-17.0%,19.1%,44.7µM*,?,-2.3%,57.8%
O=C(NCCSc1ccc(Cl)cc1)c1ccco1,-18.4%,?,-1.6%,-0.7%,-23.0%,.
COc1ccc(C2=C(CN(C)C)C(c3ccccc3)c3ccccc3O2)cc1 (configuration not stated),102.0%,2.62µM*,-1.6%,?,-4.3%,4.65µM*
CC(C)N(Cc1ccccc1)C(=O)CN1C(=O)NC2(CCCCCC2)C1=O,3.8%,-23.2%,3.9%,?,-4.3%,?
O=S1(=O)c2ccccc2N(Cc2cccc(C(F)(F)F)c2)c2ccccc21,.,.,-1.2%,16.3%,.,.
O=c1[nH]c(C2CCN(S(=O)(=O)c3cccc(C(F)(F)F)c3)CC2)nc2c1nnn2Cc1cccc(F)c1,-3.0%,?,3.3%,4.6%,0.2%,7.38µM*
Cc1cc(C)cc(OC(C)C(=O)Nc2ccc3c(c2)n(C)c(=O)n3C)c1 (configuration not stated),39.6%,0.928µM*,-23.3%,-19.2%,-7.6%,-5.5%
COc1cccc(NC(=O)CCSc2ccc3ccccc3n2)c1,-32.0%,6.57µM*,-2.6%,?,-10.5%,43.2%
CC(C)(C)c1ccc(C(=O)N/C(=C\c2ccco2)C(=O)Nc2ccccc2C(=O)O)cc1,-37.6%,12.3%,39.8µM*,4.5%,3.6%,12.7%
CC(C)Oc1cccc(C(=O)Nc2ccc(N3CCN(C)CC3)cc2)c1,-9.7%,?,39.8µM*,-14.8%,1.9%,23.5%
Cc1ccc(C(=O)SC2=NCCS2)cc1,-22.9%,9.28µM*,-5.9%,-1.7%,-85.5%,11.2%
Oc1ccc(Br)cc1-c1cc(-c2ccccc2)n[nH]1,-30.2%,3.29µM*,-3.2%,-0.4%,0.9%,5.22µM*
NC(=S)N/N=C/c1cccc(O)c1O,-8.5%,-11.5%,.,1.7%,0.6%,?
Cc1c(OCC(=O)NCc2cccnc2)ccc2c3c(c(=O)oc12)CCCC3,-5.3%,13.1µM*,-7.0%,-15.1%,0.6%,-10.4%
COC(=O)c1cc2sccc2n1CC(=O)N1CCCc2ccccc21,-4.6%,?,-16.2%,-1.7%,-6.5%,?
COc1cccc(-c2nc(CS(=O)(=O)CC(=O)Nc3ccccc3Br)c(C)o2)c1,-1.6%,47.5%,-31.8%,4.2%,-0.1%,-6.1%
CCCN(CC(=O)Nc1ccc(NC(C)=O)cc1)CC(=O)Nc1ccc(F)c(F)c1F,39.2%,-10.0%,-0.7%,-1.4%,1.7%,6.7%
CCc1nnc(SCC(=O)Nc2ccc3c(c2)OCO3)n1CC,-2.6%,?,-12.8%,0.0%,1.1%,14.5%
Cc1ccc(-c2nc3cccnc3s2)cc1NS(=O)(=O)c1ccc2c(c1)OCCO2,-4.1%,-13.1%,-3.3%,-14.0%,-20.8%,?
COC(=O)c1sc(N)c(C(=O)OC)c1COC(=O)CCNS(=O)(=O)c1ccc(C)cc1,-33.3%,10.4µM*,-11.7%,-9.6%,3.2%,?
